RMI-FANCM inh = RMI-FANCM interaction inhibition; Fluorescence polarization, RMI core complex with F-MM2 peptide; stronger effect = lower value; FP signal (polarization) at 33 µM; 70,000 tested, 0.58% active; in the data active = FP signal below about 40
Starred values were filed as active, the others as inactive. Shown is part of a subset that was picked to be rich in hits.

SMILES | RMI-FANCM inh
O=C(NC(=S)NC1CCSC1=O)c1ccc([N+](=O)[O-])cc1 (stereo unspecified) | 59
Cc1sc(N=Cc2ccco2)c(C#N)c1C | -16*
CC1CCc2c(sc(NC(=O)CCS(=O)(=O)c3ccc(F)cc3)c2C(N)=O)C1 (stereo unspecified) | 79
Cc1occc1-c1nc2s/c(=C\c3ccc(-c4cccc(C(F)(F)F)c4)o3)c(=O)n2n1 | 16*
COC(=O)c1ccc(C(=O)Nc2nc3c(Cl)ccc(Cl)c3s2)cc1 | 80
COc1ccc(CCS(=O)(=O)NCC2CCN(Cc3ccccc3)CC2)cc1 | 77
COc1cn(CC(=O)Nc2cccc3ccccc23)c(CN2CCN(c3ccc(F)cc3)CC2)cc1=O | 35*
O=C(c1ccccc1)N1CCc2ccc(NS(=O)(=O)Cc3ccc(Cl)cc3)cc2C1 | 65
COc1cccc2sc(Nc3nc4c(F)cc(F)cc4s3)nc12 | 28*
COC(=O)c1c(NC(=O)CC2S/C(=N\N=C/c3ccc([N+](=O)[O-])cc3)NC2=O)sc2c1CCCC2 (stereo unspecified) | 14*
O=C(c1cccs1)n1ccc(C(F)(F)F)n1 | 52
CCOC(=O)c1cc2cc(Cl)ccc2o1 | 53
CCOC(=O)CNC(=O)c1cc([N+](=O)[O-])ccc1Oc1ccc(OC)cc1 | 59
COCC(=O)NCCOc1ccc2nnc(-c3ccccc3)n2n1 | 26*
Cc1cccc(Oc2nc3ccccn3c(=O)c2/C=C(\C#N)c2nc3ccccc3s2)c1 | 0*
CC(=O)Nc1cccc(NC(=O)Cc2cn(Cc3ccccc3)c3ccccc23)c1 | 69
CC(C)(C)OC(=O)N[C@@H](Cc1ccccc1)C(=O)NNC(=S)c1ccc2c(c1)OCCO2 | 51
CCOC(=O)c1c(NC(C)=O)sc(C)c1C | 56
C=CC(=O)Oc1ccc(N2C(=O)c3cccc([N+](=O)[O-])c3C2=O)cc1 | 58
Cc1cc(F)ccc1S(=O)(=O)NCC1CCN(C2CCCC2)CC1 | 78
C=CCn1c(SCC(=O)c2cc(C)n(-c3ccc(C)c(C)c3)c2C)nc2scc(-c3ccc(F)cc3)c2c1=O | 86
CSc1ccc(Oc2ccc(N)cn2)cc1 | 56
CC(O)(CNCc1ccc(Cl)cc1)CSc1cccc(Cl)c1 (stereo unspecified) | 69
CC(=O)Nc1ccc(F)cc1NC=C(C#N)C#N | 54
O=C(NCc1ccc2[nH]c3c(c2c1)CCCC3)c1cccs1 | 45
SMILES | RMI-FANCM inh
C=CCN1CCCC1CNC(=O)c1cc2[nH]nnc2cc1OC (stereo unspecified) | 61
CCCN1CCCc2cc(CCNC(=O)OCC)ccc21 | 31*
N#CC1=C(N)OC(c2ccco2)=C(C#N)C1c1ccco1 (stereo unspecified) | 56
O=C(Nc1nc(-c2ccc(Br)s2)cs1)c1ccc2ncsc2c1 | 26*
Cc1ccc(-c2noc(-c3cccn(CC(=O)Nc4ccc(F)cc4F)c3=O)n2)cc1 | 95
Cc1cc(NS(=O)(=O)c2ccc(NC(=O)c3ccc(Br)o3)cc2)no1 | 66
COC(=O)CSc1nc(-c2ccccc2)cc(=O)[nH]1 | 64
Cc1ccc(C)c(S(=O)(=O)C(C#N)c2nc3ccccc3nc2N2CCCC2)c1 (stereo unspecified) | 5*
Cc1nc2scc(-c3cccc(NS(C)(=O)=O)c3)n2c(=O)c1C | 69
O=C(O)/C=C/C(=O)Nc1ccc([N+](=O)[O-])cc1 | 60
Cc1cc(C(=O)N2CCN(C3c4ccccc4-c4ccccc43)CC2)c(C)o1 | 47
Fc1cccc2sc(Nc3nc4c(F)cccc4s3)nc12 | 70
O=C1Sc2cccc3cccc1c23 | 58*
Cc1nc(-n2nc(-c3ccco3)cc2NC(=O)COc2ccc(Cl)cc2)[nH]c(=O)c1C | 57
C[C@]12CCC3c4ccc(O)cc4CCC3C1CCC2=O (stereo partly specified) | 65
CCOc1cccc2cc(-c3csc(NC(=O)c4ccc(S(=O)(=O)N5CCCc6ccccc65)cc4)n3)oc12 | 54
COc1ccc(S(=O)(=O)Nc2ccc3c(c2)NC(=O)C(C)(C)CO3)cc1Cl | 62
O=C(Nc1nc(-c2ccc(Br)cc2)cs1)c1ccc(Oc2ccc(C(=O)Nc3nc(-c4ccc(Br)cc4)cs3)cc2)cc1 | 58
COC(=O)c1ccc(C)c(-n2c(N)c(C(=O)NCc3ccccc3OC)sc2=S)c1 | 57
Cc1cccn2c(=O)c3cc(C(=O)NC4CC(C)CC(C)(C)C4)sc3nc12 (stereo unspecified) | 61
Cc1ccc(NC(=O)CCn2cnc3c(cnn3C(C)(C)C)c2=O)cc1F | 75
O=S(=O)(NCc1ccsc1)c1ccccc1F | 65
Fc1ccc(N=C/C=C/C=C/Nc2ccc(F)cc2)cc1 | 60
CCCCC(=O)Nc1sc2c(c1C(N)=O)CCN(C(C)=O)C2 | 69
C=CCOc1ccc(-c2nn(-c3ccccc3)cc2/C=c2\sc3ncnn3c2=O)cc1C | 7
SMILES | RMI-FANCM inh
COc1ccc2sc(N(Cc3ccccn3)C(=O)c3cccc(C(F)(F)F)c3)nc2c1 | 55
CSc1nnc(C(C)(C)C)c(=O)n1/N=C\c1c(O)ccc2ccccc12 | 71
CC(C)(C)C(=O)NC12CC3CC(CC(C3)C1)C2 | 58
CCOc1ccc(-c2cc3c(SCc4ccc(F)cc4Cl)nccn3n2)cc1 | 79
CS(=O)(=O)c1ccc(-c2ccc(NS(=O)(=O)c3ccc(Cl)s3)cc2)nn1 | 60
O=C(NCc1ccccn1)C1CCC(c2ccc(Cl)cc2)CC1 (stereo unspecified) | 54
CC(C)c1ccc(NC(=O)C(=O)NCC(c2ccc3c(c2)CCN3C)N(C)C)cc1 (stereo unspecified) | 64
O=c1cc(O)c2cc(Cl)ccc2o1 | 57
COc1ccc(/C=C/C(=O)O)cc1S(=O)(=O)NCc1ccc2c(c1)OCO2 | 59
COc1ccc(C)c2sc(=NC(=O)C3CCN(S(=O)(=O)c4cccs4)CC3)n(C)c12 | 55
CC(=O)c1ccc(Cl)c(N=Cc2cc(Cl)cc(Cl)c2O)c1 | 34*
CCNc1nc(SCC(=O)NC(=O)NCc2ccccc2)nc2sc3c(c12)CCN(C)C3 | 5
CCCc1noc(C)c1C(=O)O | -5*
CC(C)N1CCc2c(sc(NC(=O)c3ccc(Cl)s3)c2-c2nc3ccccc3s2)C1 | -19*
CCOc1ccccc1NS(=O)(=O)c1cc(OC)ccc1OC | 59
CCOC(=O)c1ccc(N2CCOCC2)c(N=Cc2cc(Cl)cc(Cl)c2O)c1 | 15*
CC1(C)S[C@@H]2[C@H](NC(=O)COc3ccccc3)C(=O)N2[C@H]1C(=O)O | 32*
CCN1CCCc2cc(CCNC(=O)c3ccc(Br)o3)ccc21 | 48
COc1ccc(N=Nc2cc(C)c(O)c(CN3CCCCC3)c2)cc1 | 70
C=CCn1c(SCC(=O)c2ccc(C)c(C)c2)nc2scc(-c3ccc(C)o3)c2c1=O | 75
COc1ccc(N(C)S(=O)(=O)c2ccsc2-c2nc(-c3ccc(OC)c(OC)c3)no2)cc1 | 60
CCn1ccc(C(=O)Nc2ccc3scnc3c2)n1 | 64
O=C(CCc1ccc(O)cc1)N/N=C\C=C\c1ccccc1 | 58
COc1cccc(OC)c1C(=O)Nc1ccc(-n2c(C)nc3ncccc3c2=O)cc1 | 53
CCc1nc2sc(C(c3ccc([N+](=O)[O-])cc3)N3CCCC3)c(O)n2n1 (stereo unspecified) | 53
CCN1C(=O)C2CC(C)=C(C)CC2C1=O (stereo unspecified) | 29*
COc1ccc(C(=O)CSc2cc(C)c(C#N)c3nc4ccccc4n23)cc1OC | 30*
CC(C)c1cc(=O)n2c(n1)SCC2CC(=O)NCc1c(F)cccc1F (stereo unspecified) | 68
